Test results as given in PubChem BioAssay (EPA / NIEHS).
Results filed as inconclusive are left out. The source made the active and inactive calls. How the source made its calls: active means hit-call score of the fitted dose curve at least 0.9, where 1 is the maximum; inconclusive means response in the unintended direction; inactive means score below 0.9.

biological target: Cellular tumor antigen p53 (Homo sapiens) (UniProt P04637); assay: TOX21_p53_BLA_p3_ratio: Tox21 HCT-116 p53 Agonism Beta-lactamase Assay, Ratio, Phase 3 (AID 2283596)
Description: TOX21_p53_BLA_p3 is a cell-based, single-readout assay that uses HCT116, a human intestinal cell line, […] in a 1536-well plate.TOX21_p53_BLA_p3_ratio is an assay readout measuring reporter gene via receptor activity and designed using inducible reporter (beta lactamase induction) detected with GAL4 b-lactamase reporter gene. The signal is derived from the ratio of cleaved (ch2) to uncleaved (ch1) reporter gene substrate used as the measure of target activity.Data from the assay component TOX21_p53_BLA_p3_ratio was analyzed into 1 assay endpoint. This assay endpoint, TOX21_p53_BLA_p3_ratio, was analyzed in the positive analysis fitting direction relative to DMSO as the negative control and baseline of activity. Using a type of inducible reporter, gain-of-signal activity can be used to understand changes in the reporter gene as they relate to the gene TP53. Furthermore, this assay endpoint can be referred to as a primary readout, because this assay has produced multiple assay endpoints where this ratio serves a reporter gene function to understand target activity. To generalize the intended target to other relatable targets, this assay endpoint is annotated to the DNA binding intended target family, where the subfamily is tumor suppressor.
Thawing Method: Place 14 mL of pre-warmed thaw medium into a 15 mL of conical tub. Remove the vial of cells to be thawed from liquid nitrogen and thaw rapidly by placing at 37C in a water bath with gentle agitation for 1-2 minutes. Decontaminate the vial by wiping with 70% ethanol before opening in a biological safety cabinet. Transfer the vial contents drop-wise into 14 mL of thaw medium in a sterile 15-mL conical tub. Centrifuge cells at 900 rpm for 4 minutes and resuspend in thaw medium. Transfer contents to the T75 tissue culture flask containing Thaw Medium and place flask in a humidified 37C/5% CO2 incubator. Switch to growth medium at first passage.Propagation Method: Aspirate medium, rinse once in DPBS, add 0.25% Trypsin/EDTA and swirl to coat the cell evenly. Add an equal volume of Growth Medium to inactivate Trypsin after 2-3 minutes incubation at 37C. Centrifuge cells at 900 rpm for 4 minutes and resuspend in growth medium. Cell should be passage or fed at least twice a week.Assay Protocol: Harvest cells from culture in growth medium and resuspend in assay medium. 2.2 Dispense 4000 cells/5 uL/well into 1536-well black/clear bottom plates using a Multidrop dispenser. After the cells were incubated at 37C for 5 hours, 23 nL of compounds dissolved in DMSO were transferred to the assay plate by a PinTool resulting in a 217-fold dilution. Incubate the plates for 16 hours at 37C, 5% CO2. Add 1 uL of 6X LiveBLAzer FRET B/G (CCF4-AM) Substrate Mixture to each well using a BioRAPTR dispenser and incubate the plates at room temperature for 2 hours. Measure fluorescence intensity at 460 and 530 nm emission and 405 nm excitation by an Envision detector. Data is expressed as the ratio of 460nm/530nm emissions. Add 4 uL of Cell-titer Glo to each well using BioRAPTR and incubate the plates at room temperature for 2 hours. Measure fluorescence intensity by a VewLux plate reader.

Sequence of Cellular tumor antigen p53 (Homo sapiens) (P04637 whole entry, looked up, the tested form may be a part): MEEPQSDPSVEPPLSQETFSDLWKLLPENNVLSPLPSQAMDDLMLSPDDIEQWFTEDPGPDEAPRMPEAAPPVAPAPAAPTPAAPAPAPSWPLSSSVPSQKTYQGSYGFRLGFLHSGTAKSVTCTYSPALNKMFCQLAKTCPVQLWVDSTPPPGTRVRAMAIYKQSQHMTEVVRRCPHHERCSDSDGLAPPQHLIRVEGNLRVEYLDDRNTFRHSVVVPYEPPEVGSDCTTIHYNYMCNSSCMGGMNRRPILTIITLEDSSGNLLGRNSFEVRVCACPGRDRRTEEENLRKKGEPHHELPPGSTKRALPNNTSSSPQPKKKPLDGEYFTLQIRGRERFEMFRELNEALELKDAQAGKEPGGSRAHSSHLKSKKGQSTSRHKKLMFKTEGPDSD

| SMILES | outcome | AC50 |
| --- | --- | --- |
| CC=C(Cl)Cl | inactive | – |
| CC(C)(C)C(=O)OCOP(=O)(COCCn1cnc2c(N)ncnc21)OCOC(=O)C(C)(C)C | inactive | – |
| CCOC(=O)[C@H](CCc1ccccc1)N[C@@H](C)C(=O)N1Cc2cc(OC)c(OC)cc2C[C@H]1C(=O)O | inactive | – |
| Clc1ccc2nsnc2c1NC1=NCCN1 | inactive | – |
| CO/N=C(\C(=O)N[C@@H]1C(=O)N2C(C(=O)O)=C(C[N+]3(C)CCCC3)CS[C@H]12)c1csc(N)n1 | inactive | – |
| CC(COc1ccccc1)NC(C)C(O)c1ccc(O)cc1 (stereo not given) | inactive | – |
| C=CC(=O)OCCOCC(CC)(COCCOC(=O)C=C)COCCOC(=O)C=C | inactive | – |
| O=[N+]([O-])c1cc(Cl)c(Cl)c(Cl)c1Cl | inactive | – |
| OCC(O)COc1ccc(Cl)cc1 (stereo not given) | inactive | – |
| COc1cc2nc(N3CCN(C(=O)c4ccco4)CC3)nc(N)c2cc1OC | inactive | – |
| C1CCCNCCC1 | inactive | – |
| O=Nc1ccc(NO)cc1 | inactive | – |
| CC(C)(C)N(CCO)CCO | inactive | – |
| Nc1nc2c(ncn2COCCO)c(=O)[nH]1 | inactive | – |
| C=N[C@@H](C(=O)N[C@@H]1C(=O)N2[C@@H]1SC(C)(C)[C@@H]2C(=O)O)c1ccccc1 | inactive | – |
| CC(=O)NC[C@H]1CN(c2ccc(N3CCOCC3)c(F)c2)C(=O)O1 | inactive | – |
| COC(=O)c1cc(C(=O)OC)cc(S(=O)(=O)O)c1 | inactive | – |
| C=CC(=O)[O-].C=CC(=O)[O-].[Zn+2] | inactive | – |
| Cc1ccccc1C(=O)O | inactive | – |
| CCN1CCCC(OC(=O)C(c2ccccc2)c2ccccc2)C1 (stereo not given) | inactive | – |

| SMILES | outcome | AC50 |
| --- | --- | --- |
| C[N+](C)(C)CC(O)CCl (stereo not given) | inactive | – |
| CC1CCCCN1CCCOC(=O)c1ccccc1 (stereo not given) | inactive | – |
| CN1CCCC(CC2c3ccccc3Sc3ccccc32)C1 (stereo not given) | inactive | – |
| Oc1ccc(C2CNCCc3c2cc(O)c(O)c3Cl)cc1 (stereo not given) | inactive | – |
| Nc1nc(N)c(-c2ccccc2)s1 | inactive | – |
| NS(=O)(=O)c1ccc(Cl)c(S(N)(=O)=O)c1 | inactive | – |
| CC(=O)CCC=C(C)CC/C=C(\C)CC/C=C(\C)CCC=C(C)C | inactive | – |
| COC(=O)Nc1nc2ccc(C(=O)c3cccs3)cc2[nH]1 | – | 45.8 nM (active) |
| CCN(CC)CCNC(=O)COc1ccc(OC)cc1 | inactive | – |
| COc1ccc2c(c1OC)C(=O)O[C@@H]2[C@H]1c2c(cc3c(c2OC)OCO3)CCN1C | inactive | – |
| CC(=O)CC(=O)Nc1ccc(S(=O)(=O)O)cc1 | inactive | – |
| CC1CCCC(=O)C1=O (stereo not given) | inactive | – |
| NC[C@H]1O[C@H](O[C@H]2[C@H](O[C@@H]3O[C@H](CO)[C@@H](O)[C@H]3O)C(O)[C@H](N)C[C@@H]2N)[C@H](N)[C@@H](O)[C@@H]1O (stereo not given in full) | inactive | – |
| CC(Cc1cccc(C(F)(F)F)c1)NCCOC(=O)c1ccccc1 (stereo not given) | inactive | – |
| CCNS(=O)(=O)c1ccc(C)cc1 | inactive | – |
| C[N+]1(C)CCN(CC(O)(c2ccccc2)C2CCCCC2)CC1 (stereo not given) | inactive | – |
| CCCCOc1ccc(OCCCN2CCOCC2)cc1 | inactive | – |
| CCC(C)(CN(C)C)OC(=O)c1ccccc1 (stereo not given) | inactive | – |
| O=C(CCNNC(=O)c1ccncc1)NCc1ccccc1 | inactive | – |
| BrC(Br)C(Br)Br | inactive | – |
